Reference: the supplement of paper PMC3414501
Structures can show the parent of a compound that is named as a salt. A number with no mark means an inactive call.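 How the source made its calls: active = HIS4 sensitivity z-score above 5 vs DMSO controls; inactive = score 5 or below.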

What follows are molecules tested on S. cerevisiae NKY1551 his4x/his4B, sporulating (assay: HIS4 meiotic recombination assay sensitivity score (z-score vs DMSO controls); higher = stronger inhibition of sporulation/recombination, active = hit call of the paper).

Row | SMILES | HIS4 meiotic recombination assay sensitivity score
1 | COc1ccc2[nH]c([S+]([O-])Cc3ncc(C)c(OC)c3C)nc2c1 (stereo unspecified) [Esomeprazole mg] (stock concentration (mM, diluted 1:100): 4.8) | 0.32
2 | CCOC(=O)O[C@]1(C(=O)OCCl)CC[C@H]2[C@@H]3CCC4=CC(=O)C=C[C@]4(C)[C@H]3[C@@H](O)C[C@@]21C [Loteprednol etabonate] (stock concentration (mM, diluted 1:100): 10) | -0.2
3 | COc1ccccc1N1CCN(CCCNc2cc(=O)n(C)c(=O)n2C)CC1 [Urapidil hydrochloride] (stock concentration (mM, diluted 1:100): 10) | -0.7
4 | COc1ccc(-c2cc(=O)c3c(OC)c(OC)c(OC)c(OC)c3o2)cc1OC [Nobiletin] (stock concentration (mM, diluted 1:100): 10) | 1.02
5 | CCN1CCC[C@H]1CNC(=O)c1cc(S(N)(=O)=O)ccc1OC [Levosulpiride] (stock concentration (mM, diluted 1:100): 10) | 0.77
6 | C[C@@H](O)[C@H]1C(=O)N2C(C(=O)O)=C(S[C@@H]3CN[C@H](C(=O)N(C)C)C3)[C@H](C)[C@H]12 [Meropenem] (stock concentration (mM, diluted 1:100): 11.4) | -1.58
7 | Clc1ccc2c(c1)CCc1cccnc1C2=C1CCNCC1 [Desloratadine] (stock concentration (mM, diluted 1:100): 10) | 1.24
8 | Cc1nc2n(c(=O)c1CCN1CCC(c3noc4cc(F)ccc34)CC1)CCCC2 [Risperidone] (stock concentration (mM, diluted 1:100): 10) | 1.75
9 | C[C@H]1O[C@H](O[C@H]2[C@H](O)[C@@H](O)[C@@H](O[C@H]3[C@H](O)[C@@H](O)C(O)O[C@@H]3CO)O[C@@H]2CO)[C@H](O)[C@@H](O)[C@@H]1N[C@H]1C=C(CO)[C@@H](O)[C@H](O)[C@H]1O (stereo partly specified) [Acarbose] (stock concentration (mM, diluted 1:100): 10) | -0.56
10 | NC(=O)c1cccnc1 [Nicotinamide] (stock concentration (mM, diluted 1:100): 10) | 0.03
11 | CC(COc1ccccc1Cc1ccccc1)N1CCCCC1 (stereo unspecified) [Benproperine phosphate] (stock concentration (mM, diluted 1:100): 10) | 7.79 (active)
12 | Oc1ccc(C2CNCCc3c2cc(O)c(O)c3Cl)cc1 (stereo unspecified) [Fenoldopam mesylate] (stock concentration (mM, diluted 1:100): 7.7) | -0.24
13 | O=C(c1ccc(F)cc1)C1CCN(CCn2c(=S)[nH]c3ccccc3c2=O)CC1 [Altanserin] (stock concentration (mM, diluted 1:100): 10) | -0.6
14 | C[C@]12CCC(=O)C=C1CC[C@@H]1[C@@H]2C(=O)C[C@@]2(C)[C@H]1CC[C@]2(O)C(=O)CO [Cortisone] (stock concentration (mM, diluted 1:100): 10) | -0.95
15 | COc1cc(N)c(Cl)cc1C(=O)NC1CCN(CCCOc2ccc(F)cc2)CC1OC (stereo unspecified) [Cisapride] (stock concentration (mM, diluted 1:100): 10.5) | -0.37
16 | CCOC(=O)C1=C(C)NC(C)=C(C(=O)OCC)C1c1ccccc1/C=C/C(=O)OC(C)(C)C [Lacidipine] (stock concentration (mM, diluted 1:100): 10) | 0.32
17 | COc1ccc(CC2c3cc(OC)c(OC)cc3CC[N+]2(C)CCC(=O)OCCCCCOC(=O)CC[N+]2(C)CCc3cc(OC)c(OC)cc3C2Cc2ccc(OC)c(OC)c2)cc1OC (stereo unspecified) [Atracurium besylate] (stock concentration (mM, diluted 1:100): 10) | 0.87
18 | C#C[C@]1(O)CC[C@H]2[C@@H]3[C@H](C)CC4=C(CCC(=O)C4)[C@H]3CC[C@@]21C [Tibolone] (stock concentration (mM, diluted 1:100): 10) | 1.06

Row | SMILES | HIS4 meiotic recombination assay sensitivity score
19 | CC1CCN(CCCC(=O)c2ccc(F)cc2)CC1 [Metylperon] (stock concentration (mM, diluted 1:100): 10) | 0.9
20 | CN1CCN(c2c(F)cc3c(=O)c(C(=O)O)cn4c3c2SCC4)CC1 [Rufloxacin hydrochloride] (stock concentration (mM, diluted 1:100): 10) | -0.04
21 | CCOC(=O)OC(C)OC1=C(C(=O)Nc2ccccn2)N(C)S(=O)(=O)c2ccccc21 (stereo unspecified) [Ampiroxicam] (stock concentration (mM, diluted 1:100): 10) | 1.18
22 | O=C(O)Cc1ccccc1Nc1c(Cl)cccc1Cl [Diclofenac] (stock concentration (mM, diluted 1:100): 10) | 0.28
23 | CC(=O)Oc1ccccc1C(=O)Nc1ncc([N+](=O)[O-])s1 [Nitazoxanide] (stock concentration (mM, diluted 1:100): 10) | 6.54 (active)
24 | O=C1c2c(O)cc(O)cc2OC(c2ccc(O)c(O)c2)C1O (stereo unspecified) [Taxifolin] (stock concentration (mM, diluted 1:100): 10.1) | -0.52
25 | CSc1nc2cc(Cl)c(Oc3cccc(Cl)c3Cl)cc2[nH]1 [Triclabendazole] (stock concentration (mM, diluted 1:100): 10) | -1.98
26 | CS(=O)(=O)c1ccc(C2=C(c3ccccc3)C(=O)OC2)cc1 [Rofecoxib] (stock concentration (mM, diluted 1:100): 10) | -1.67
27 | CN1CCN(C2=Nc3cc(F)ccc3Cc3ccccc32)CC1 [Fluperlapine] (stock concentration (mM, diluted 1:100): 10) | -1.76
28 | C[C@H]1[C@H](OC(=O)CCC(=O)O)O[C@@H]2O[C@@]3(C)CC[C@H]4[C@H](C)CC[C@@H]1[C@@]24OO3 [Artesunate] (stock concentration (mM, diluted 1:100): 10) | 0.08
29 | COc1cc(C)c(Cc2cnc(N)nc2N)cc1OC [Ormetoprim] (stock concentration (mM, diluted 1:100): 10) | -0.05
30 | CCCc1nc(C)c2c(=O)nc(-c3cc(S(=O)(=O)N4CCN(CC)CC4)ccc3OCC)[nH]n12 [Vardenafil citrate] (stock concentration (mM, diluted 1:100): 7.2) | -0.18
31 | CCC(C)(C)N=C(NC#N)Nc1cccnc1 [Tocris-1355] (stock concentration (mM, diluted 1:100): 9.9) | -1.39
32 | CC1=C(C(=O)O)N2C(=O)[C@@H](NC(=O)[C@H](N)c3ccccc3)[C@H]2SC1 [Cephalexin monohydrate] (stock concentration (mM, diluted 1:100): 10) | -1.5
33 | CN(C)CCC(c1ccc(Cl)cc1)c1ccccn1 (stereo unspecified) [Chlorpheniramine] (stock concentration (mM, diluted 1:100): 10) | 5.73 (active)
34 | C[C@@H]1O[C@@H](OC[C@H]2O[C@@H](Oc3c(-c4ccc(O)c(O)c4)oc4cc(O)cc(O)c4c3=O)[C@H](O)[C@@H](O)[C@@H]2O)[C@H](O)[C@H](O)[C@H]1O [Rutin] (stock concentration (mM, diluted 1:100): 10) | -1.04
35 | CC(C)NCC(O)COc1ccc(COCCOC(C)C)cc1 (stereo unspecified) [Bisoprolol fumarate] (stock concentration (mM, diluted 1:100): 8.5) | -0.11
36 | CC[C@H](C)C(=O)O[C@H]1C[C@H](O)C=C2C=C[C@H](C)[C@H](CC[C@@H](O)C[C@@H](O)CC(=O)O)[C@H]21 [Pravastatin sodium] (stock concentration (mM, diluted 1:100): 9.5) | -0.46
